The target in this test is T1, CRBN, Q96SW2.
T1 chain: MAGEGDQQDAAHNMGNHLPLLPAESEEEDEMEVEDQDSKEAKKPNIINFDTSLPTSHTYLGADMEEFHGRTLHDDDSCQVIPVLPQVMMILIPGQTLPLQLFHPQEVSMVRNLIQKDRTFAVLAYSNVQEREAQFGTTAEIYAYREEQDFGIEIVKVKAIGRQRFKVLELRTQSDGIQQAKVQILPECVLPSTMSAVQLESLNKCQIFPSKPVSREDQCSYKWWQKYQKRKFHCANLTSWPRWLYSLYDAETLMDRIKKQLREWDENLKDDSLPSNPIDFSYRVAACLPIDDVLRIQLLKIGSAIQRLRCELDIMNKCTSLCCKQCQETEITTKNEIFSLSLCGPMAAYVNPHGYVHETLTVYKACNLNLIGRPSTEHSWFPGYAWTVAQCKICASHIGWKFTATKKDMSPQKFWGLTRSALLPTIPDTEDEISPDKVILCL
The experiment in a line: log2 fold change of degron read counts, EGFP-low vs EGFP+ sorted cells (limma voom), compound-induced degradation; higher = more compound-induced degradation of the degron-EGFP fusion; degrons are variants of IKZF1/3 zinc finger 2; compound dose not given here. The note with it: Jurkat, 18 h. How it is done:
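Pooled library of 8380 IKZF3 ZF2 degron mutants (positions 146-167 varied within the IKZF3 130-189 degron; only the varied core is printed, flanks not printed) fused to EGFP with IRES-mCherry, lentivirally expressed in Jurkat cells. mCherry+ cells were treated with one IMiD compound for 18 h (dose not stated) and FACS-sorted into EGFP-low and EGFP+ populations. Degron sequences were counted by NGS, and log2FC (EGFP-low vs EGFP+) was estimated by limma voom over 3 biological replicates.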

Setting [1] is: compound: compound 19 (5-tert-butyl-thalidomide).
Where [2] appears, read: compound: compound 22 (5-morpholino-thalidomide).
Setting [3] is: compound: compound 33 (diphenyl IMiD analogue).

The values below come from the supplement of paper PMC12645437, “Orthogonal IMiD-Degron Pairs Induce Selective Protein Degradation in Cells” (ACS Chemical Biology, 2025).

Whole data set: some 8,300 sequences, median “log2 fold change of degron read counts, EGFP-low vs EGFP+ sorted cells (limma voom), compound-induced degradation” near -1.1, cut for the highest 2% near 3.2. Many of the other results were omitted from the sample, so the highest values are more common in it than they were.
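Further: pooled lentiviral library of zinc finger degron-EGFP fusions in mCherry-positive Jurkat cells, FACS-sorted after compound exposure, with degron abundance counted by next-generation sequencing.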

B1: 46F_47Q_49P_50V_52G_53A_54M_55F_67L_, Q9UKT9 (peptide)
chain: FQCPVCGAMFTQKGNLLRHIKL
On to B1, for which the “log2 fold change of degron read counts” value under setting [1] was -0.606, the “log2 fold change of degron read counts” value under setting [2] was determined as 2.26, the “log2 fold change of degron read counts” value under setting [3] worked out at 2.34 and the “log2 fold change of degron read counts” value (compound: thalidomide) is 3.58.

B2: 46F_47A_49P_50V_52G_53A_54M_55F_67L_, Q9UKT9 (peptide)
chain: FACPVCGAMFTQKGNLLRHIKL
As for B2, the “log2 fold change of degron read counts” value was 2.83 under setting [1], 0.812 under setting [2], 0.601 under setting [3] and -0.0754 (compound: thalidomide).

B3: 46F_47N_49P_50V_52G_53A_54M_55F_67L_, Q9UKT9 (peptide)
chain: FNCPVCGAMFTQKGNLLRHIKL
For B3, the “log2 fold change of degron read counts” value was 0.95 under setting [1], -0.0712 under setting [2], 0.173 under setting [3] and 0.109 (compound: thalidomide).

B4: 46F_47S_49P_50V_52G_53A_54M_55F_67L_, Q9UKT9 (peptide)
chain: FSCPVCGAMFTQKGNLLRHIKL
For the sequence B4, the “log2 fold change of degron read counts” value runs as follows: under setting [1], 1.68; under setting [2], 0.847; under setting [3], 1.55; (compound: thalidomide) 0.449.

B5: 46F_47G_49P_50V_52G_53A_54M_55F_67L_, Q9UKT9 (peptide)
chain: FGCPVCGAMFTQKGNLLRHIKL
On to B5, for which the “log2 fold change of degron read counts” value under setting [1] came to 3.86, the “log2 fold change of degron read counts” value under setting [2] is 2.08, the “log2 fold change of degron read counts” value under setting [3] is 2.22 and the “log2 fold change of degron read counts” value (compound: thalidomide) was 0.29.

B6: 46F_47V_49P_50V_52G_53A_54M_55F_67L_, Q9UKT9 (peptide)
chain: FVCPVCGAMFTQKGNLLRHIKL
In the case of B6, the “log2 fold change of degron read counts” value runs as follows: under setting [1], -0.83; under setting [2], 1.28; under setting [3], 1.78; (compound: thalidomide) 1.71.

B7: 46L_47H_49N_50Q_52G_53F_54R_55C_67L_, Q9UKT9 (peptide)
chain: LHCNQCGFRCTQKGNLLRHIKL
Turning to B7, the “log2 fold change of degron read counts” value by setting is: under setting [1], -1.15; under setting [2], -1.7; under setting [3], -1.52; (compound: thalidomide) -1.61.

B8: 46F_47R_49P_50I_52G_53H_54Q_55F_67L_, Q9UKT9 (peptide)
chain: FRCPICGHQFTQKGNLLRHIKL
Turning to B8, the “log2 fold change of degron read counts” value by setting is: under setting [1], -2.97; under setting [2], -2.88; under setting [3], -2.09; (compound: thalidomide) -1.65.

B9: 46F_47N_49E_50I_52G_53R_54G_55F_67L_, Q9UKT9 (peptide)
chain: FNCEICGRGFTQKGNLLRHIKL
With B9, the “log2 fold change of degron read counts” value by setting is: under setting [1], -0.684; under setting [2], -2.34; under setting [3], -2.3; (compound: thalidomide) -2.43.

B10: 46F_47I_49D_50V_52G_53A_54D_55F_67L_, Q9UKT9 (peptide)
chain: FICDVCGADFTQKGNLLRHIKL
In the case of B10, the “log2 fold change of degron read counts” value under setting [1] is -3.13, the “log2 fold change of degron read counts” value under setting [2] is -2.03, the “log2 fold change of degron read counts” value under setting [3] is -2.05 and the “log2 fold change of degron read counts” value (compound: thalidomide) is -2.17.

B11: 46F_47T_49E_50I_52G_53R_54S_55F_67L_, Q9UKT9 (peptide)
chain: FTCEICGRSFTQKGNLLRHIKL
B11: the “log2 fold change of degron read counts” value reads like this: under setting [1], -2.68; under setting [2], -1.98; under setting [3], -1.23; (compound: thalidomide) -0.866.

B12: 46F_47V_49N_50I_52G_53A_54A_55F_67L_, Q9UKT9 (peptide)
chain: FVCNICGAAFTQKGNLLRHIKL
For B12, the “log2 fold change of degron read counts” value is -0.113 under setting [1], 1.76 under setting [2], 1.87 under setting [3] and 2.31 (compound: thalidomide).

B13: 46L_47V_49N_50Q_52G_53F_54D_55C_67L_, Q9UKT9 (peptide)
chain: LVCNQCGFDCTQKGNLLRHIKL
For B13, the “log2 fold change of degron read counts” value reads like this: under setting [1], -2.99; under setting [2], -3.3; under setting [3], -2.89; (compound: thalidomide) -2.71.

B14: 46L_47T_49N_50Q_52G_53F_54F_55C_67L_, Q9UKT9 (peptide)
chain: LTCNQCGFFCTQKGNLLRHIKL
As to B14, the “log2 fold change of degron read counts” value is -1.72 under setting [1], -1.87 under setting [2], -2.06 under setting [3] and -1.27 (compound: thalidomide).

B15: 46F_47K_49E_50V_52G_53A_54E_55F_67L_, Q9UKT9 (peptide)
chain: FKCEVCGAEFTQKGNLLRHIKL
For the sequence B15, the “log2 fold change of degron read counts” value under setting [1] was -1.42, the “log2 fold change of degron read counts” value under setting [2] was -2.94, the “log2 fold change of degron read counts” value under setting [3] was -2.99 and the “log2 fold change of degron read counts” value (compound: thalidomide) was -1.02.

B16: 46F_47Q_49E_50V_52G_53A_54E_55F_67L_, Q9UKT9 (peptide)
chain: FQCEVCGAEFTQKGNLLRHIKL
On to B16, for which the “log2 fold change of degron read counts” value was determined as 0.65 under setting [1], 0.856 under setting [2], 1.61 under setting [3] and 3.7 (compound: thalidomide).

B17: 46F_47S_49P_50V_52G_53A_54E_55F_67L_, Q9UKT9 (peptide)
chain: FSCPVCGAEFTQKGNLLRHIKL
For the sequence B17, the “log2 fold change of degron read counts” value reads like this: under setting [1], 1.12; under setting [2], 0.204; under setting [3], 1.45; (compound: thalidomide) 0.472.

B18: 46F_47V_49P_50V_52G_53A_54E_55F_67L_, Q9UKT9 (peptide)
chain: FVCPVCGAEFTQKGNLLRHIKL
In the case of B18, the “log2 fold change of degron read counts” value by setting is: under setting [1], -0.775; under setting [2], 1.8; under setting [3], 1.37; (compound: thalidomide) 2.53.

B19: 46F_47Y_49E_50V_52G_53A_54E_55F_67L_, Q9UKT9 (peptide)
chain: FYCEVCGAEFTQKGNLLRHIKL
With B19, the “log2 fold change of degron read counts” value reads like this: under setting [1], 3.4; under setting [2], 2.95; under setting [3], 2.08; (compound: thalidomide) 0.0761.

B20: 46F_47F_49E_50V_52G_53A_54E_55F_67L_, Q9UKT9 (peptide)
chain: FFCEVCGAEFTQKGNLLRHIKL
Consider B20, for which the “log2 fold change of degron read counts” value runs as follows: under setting [1], 3.01; under setting [2], 3.05; under setting [3], 0.82; (compound: thalidomide) 0.898.

B21: 46F_47N_49E_50V_52G_53A_54E_55F_67L_, Q9UKT9 (peptide)
chain: FNCEVCGAEFTQKGNLLRHIKL
Take B21: the “log2 fold change of degron read counts” value was 0.9 under setting [1], -1.18 under setting [2], -1.23 under setting [3] and -0.895 (compound: thalidomide).

B22: 46F_47T_49E_50V_52G_53A_54E_55F_67L_, Q9UKT9 (peptide)
chain: FTCEVCGAEFTQKGNLLRHIKL
As for B22, the “log2 fold change of degron read counts” value under setting [1] was -0.301, the “log2 fold change of degron read counts” value under setting [2] turned out to be 1.19, the “log2 fold change of degron read counts” value under setting [3] was determined as 0.247 and the “log2 fold change of degron read counts” value (compound: thalidomide) was 1.9.

B23: 46F_47Q_49P_50V_52G_53A_54E_55F_67L_, Q9UKT9 (peptide)
chain: FQCPVCGAEFTQKGNLLRHIKL
As for B23, the “log2 fold change of degron read counts” value runs as follows: under setting [1], 0.475; under setting [2], 1.57; under setting [3], 2.3; (compound: thalidomide) 3.76.

B24: 46F_47W_49P_50I_52G_53H_54Q_55F_67L_, Q9UKT9 (peptide)
chain: FWCPICGHQFTQKGNLLRHIKL
B24: the “log2 fold change of degron read counts” value was -1.19 under setting [1], 0.164 under setting [2], -0.157 under setting [3] and -0.942 (compound: thalidomide).

B25: 46F_47H_49N_50V_52G_53A_54L_55F_67L_, Q9UKT9 (peptide)
chain: FHCNVCGALFTQKGNLLRHIKL
As to B25, the “log2 fold change of degron read counts” value by setting is: under setting [1], -1.06; under setting [2], -1.21; under setting [3], -0.823; (compound: thalidomide) -1.55.

B26: 46L_47T_49E_50I_52G_53F_54D_55C_67L_, Q9UKT9 (peptide)
chain: LTCEICGFDCTQKGNLLRHIKL
For B26, the “log2 fold change of degron read counts” value was -3.24 under setting [1], -2.7 under setting [2], -2.79 under setting [3] and -2.46 (compound: thalidomide).

B27: 46L_47L_49N_50Q_52G_53F_54A_55C_67L_, Q9UKT9 (peptide)
chain: LLCNQCGFACTQKGNLLRHIKL
As to B27, the “log2 fold change of degron read counts” value under setting [1] was -2.26, the “log2 fold change of degron read counts” value under setting [2] was -2.6, the “log2 fold change of degron read counts” value under setting [3] is -2.27 and the “log2 fold change of degron read counts” value (compound: thalidomide) is -1.53.

B28: 46F_47V_49N_50Q_52G_53A_54T_55F_67L_, Q9UKT9 (peptide)
chain: FVCNQCGATFTQKGNLLRHIKL
For the sequence B28, the “log2 fold change of degron read counts” value under setting [1] is -2.74, the “log2 fold change of degron read counts” value under setting [2] is -1.56, the “log2 fold change of degron read counts” value under setting [3] was -1.1 and the “log2 fold change of degron read counts” value (compound: thalidomide) was -1.67.
